Measurements from PubChem BioAssay.
Activity calls are given as the source filed them.

Tests used:
[1] = binders of probe aFSTL3 on microarray, primary screen, stem cell growth factor project, biochemical, small-molecule microarray, fluorescence 635/667 (AID 1064); conditions: higher = more signal;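 further: measures binding of the biotinylated anti-FSTL3 antibody to printed compounds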
[2] = binders from COS7 lysate, DM2A8 probe, primary screen, torsin A project, cell lysate, small-molecule microarray, fluorescence 635/667 (AID 1065); conditions: higher = more signal, COS7 lysate expressing mutant human TOR1A
[3] = binders of probe aFGF2 on microarray, primary screen, stem cell growth factor project, biochemical, small-molecule microarray, fluorescence 635/667 (AID 1067); conditions: higher = more signal;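 further: measures binding of biotinylated aFGF2 protein to printed compounds on slides; z-score merges feature fluorescence and signal-to-noise across triplicate slides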
[4] = binders of probe aFGF10 on microarray, primary screen, stem cell growth factor project, biochemical, small-molecule microarray, fluorescence 635/667 (AID 1071); conditions: higher = more signal;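 further: score merges 667 nm spot intensity and signal to noise from triplicate slides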
[5] = target: Neurogenic locus notch homolog protein 2 (Homo sapiens) (UniProt Q04721); test: Notch2 binders on small-molecule microarrays, primary screen, biochemical, small-molecule microarray, 635 nm fluorescence, stem cell growth factors (AID 1073); conditions: Notch2 binding, higher = more signal
Neurogenic locus notch homolog protein 2 (Homo sapiens), sequence (Q04721 whole entry, looked up, canonical isoform): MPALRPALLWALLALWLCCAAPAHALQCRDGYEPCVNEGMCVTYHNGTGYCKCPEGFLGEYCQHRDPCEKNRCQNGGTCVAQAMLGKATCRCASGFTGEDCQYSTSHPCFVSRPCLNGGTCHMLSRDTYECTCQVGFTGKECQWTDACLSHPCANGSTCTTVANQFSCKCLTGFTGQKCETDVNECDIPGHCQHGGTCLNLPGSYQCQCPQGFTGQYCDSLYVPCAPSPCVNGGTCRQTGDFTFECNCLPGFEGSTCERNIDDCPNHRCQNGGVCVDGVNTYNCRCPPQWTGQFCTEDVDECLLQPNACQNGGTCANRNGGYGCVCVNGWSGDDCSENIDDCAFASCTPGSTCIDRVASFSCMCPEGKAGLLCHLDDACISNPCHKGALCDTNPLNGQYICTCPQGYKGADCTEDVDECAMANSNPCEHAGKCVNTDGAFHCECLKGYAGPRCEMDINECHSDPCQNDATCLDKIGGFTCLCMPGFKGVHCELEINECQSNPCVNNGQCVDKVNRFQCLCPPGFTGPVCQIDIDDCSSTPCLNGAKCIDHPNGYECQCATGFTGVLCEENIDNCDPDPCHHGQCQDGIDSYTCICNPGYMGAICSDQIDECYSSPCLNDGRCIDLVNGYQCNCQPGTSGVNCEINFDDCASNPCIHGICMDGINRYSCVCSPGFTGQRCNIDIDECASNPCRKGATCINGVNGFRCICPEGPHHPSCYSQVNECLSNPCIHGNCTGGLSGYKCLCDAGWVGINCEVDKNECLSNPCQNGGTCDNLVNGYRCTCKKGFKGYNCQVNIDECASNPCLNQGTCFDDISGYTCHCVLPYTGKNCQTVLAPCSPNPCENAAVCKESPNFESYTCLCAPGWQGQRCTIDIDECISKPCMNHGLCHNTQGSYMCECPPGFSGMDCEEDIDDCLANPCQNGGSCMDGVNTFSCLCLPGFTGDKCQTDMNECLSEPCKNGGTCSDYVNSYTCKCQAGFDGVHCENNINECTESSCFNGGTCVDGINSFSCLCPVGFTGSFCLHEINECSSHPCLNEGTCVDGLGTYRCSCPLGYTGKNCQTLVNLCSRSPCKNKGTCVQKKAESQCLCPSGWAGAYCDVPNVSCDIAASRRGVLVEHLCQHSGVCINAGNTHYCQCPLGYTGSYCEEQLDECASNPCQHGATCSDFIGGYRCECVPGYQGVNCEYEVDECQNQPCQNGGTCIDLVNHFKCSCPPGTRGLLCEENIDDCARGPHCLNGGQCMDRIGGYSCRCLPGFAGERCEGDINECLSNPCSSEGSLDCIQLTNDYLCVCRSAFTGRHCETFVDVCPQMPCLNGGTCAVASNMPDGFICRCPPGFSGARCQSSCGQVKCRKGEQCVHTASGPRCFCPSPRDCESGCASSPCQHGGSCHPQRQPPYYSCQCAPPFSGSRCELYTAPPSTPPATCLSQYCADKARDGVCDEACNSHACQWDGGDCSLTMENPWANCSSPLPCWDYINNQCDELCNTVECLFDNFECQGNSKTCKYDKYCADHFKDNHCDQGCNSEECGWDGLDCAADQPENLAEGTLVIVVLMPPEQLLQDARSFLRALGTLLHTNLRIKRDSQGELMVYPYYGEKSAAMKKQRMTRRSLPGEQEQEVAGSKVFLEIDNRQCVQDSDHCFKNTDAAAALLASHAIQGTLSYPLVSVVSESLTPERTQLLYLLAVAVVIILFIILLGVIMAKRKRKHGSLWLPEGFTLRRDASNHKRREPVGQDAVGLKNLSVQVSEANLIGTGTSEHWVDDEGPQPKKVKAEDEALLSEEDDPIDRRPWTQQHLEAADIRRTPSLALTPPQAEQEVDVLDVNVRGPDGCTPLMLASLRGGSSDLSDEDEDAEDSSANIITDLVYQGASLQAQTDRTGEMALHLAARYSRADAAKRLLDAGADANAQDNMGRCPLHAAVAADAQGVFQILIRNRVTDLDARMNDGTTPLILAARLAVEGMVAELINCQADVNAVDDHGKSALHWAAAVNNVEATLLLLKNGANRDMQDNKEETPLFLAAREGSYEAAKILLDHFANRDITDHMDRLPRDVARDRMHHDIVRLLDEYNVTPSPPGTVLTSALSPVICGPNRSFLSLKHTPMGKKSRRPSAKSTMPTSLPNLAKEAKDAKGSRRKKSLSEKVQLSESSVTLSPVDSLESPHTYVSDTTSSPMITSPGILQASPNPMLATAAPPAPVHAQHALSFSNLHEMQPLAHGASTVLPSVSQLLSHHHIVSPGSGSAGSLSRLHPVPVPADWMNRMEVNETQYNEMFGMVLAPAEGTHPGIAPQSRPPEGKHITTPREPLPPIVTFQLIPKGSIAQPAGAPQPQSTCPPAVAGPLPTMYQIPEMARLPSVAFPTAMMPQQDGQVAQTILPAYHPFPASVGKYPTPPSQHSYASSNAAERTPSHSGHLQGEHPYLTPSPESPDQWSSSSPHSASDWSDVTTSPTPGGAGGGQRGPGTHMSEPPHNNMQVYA

[6] = target: Pro-neuregulin-1, membrane-bound isoform (Homo sapiens) (UniProt Q02297); test: NRG1 binders on small-molecule microarrays, primary screen, psychiatric disease protein project, biochemical, small-molecule microarray, fluorescence 635/667 (AID 1075); conditions: NRG1 binding, 635 nm fluorescence, higher = more signal;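 further: score combines 667 nm spot fluorescence with signal to noise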
Pro-neuregulin-1, membrane-bound isoform (Homo sapiens), sequence (Q02297 whole entry, looked up, the tested form may be a part, canonical isoform): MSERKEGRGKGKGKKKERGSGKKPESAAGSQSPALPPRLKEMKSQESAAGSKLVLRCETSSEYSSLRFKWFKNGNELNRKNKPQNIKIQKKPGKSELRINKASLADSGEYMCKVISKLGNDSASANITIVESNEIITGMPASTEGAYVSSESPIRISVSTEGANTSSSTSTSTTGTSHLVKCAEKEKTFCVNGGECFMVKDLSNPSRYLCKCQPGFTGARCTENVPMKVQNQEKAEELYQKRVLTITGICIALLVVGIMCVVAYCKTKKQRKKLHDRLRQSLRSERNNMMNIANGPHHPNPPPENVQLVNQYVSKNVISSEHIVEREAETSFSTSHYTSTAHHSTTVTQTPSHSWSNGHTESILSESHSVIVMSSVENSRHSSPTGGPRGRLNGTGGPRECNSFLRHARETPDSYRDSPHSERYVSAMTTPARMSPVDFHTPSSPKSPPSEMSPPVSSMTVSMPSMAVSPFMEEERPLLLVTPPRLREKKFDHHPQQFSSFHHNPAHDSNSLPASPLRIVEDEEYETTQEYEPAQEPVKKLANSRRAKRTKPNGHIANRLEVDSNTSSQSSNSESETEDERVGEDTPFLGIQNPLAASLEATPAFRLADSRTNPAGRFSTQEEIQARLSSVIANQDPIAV

[7] = test system: Neuregulin-1 EGF-like domain; test: binders of neuregulin-1 EGF-like domain, primary screen, biochemical, small-molecule microarray, 635 nm fluorescence (AID 1081); conditions: small-molecule microarray binding, higher = more signal;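 further: binding of the protein to compounds printed on small-molecule microarray slides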
[8] = FRG1 promoter luciferase signal modulators, primary screen, FRG1 inhibition for FSHD, cell-based, C2C12 myotubes, firefly/Renilla luciferase, luminescence (AID 1084); conditions: higher = more signal, called active from +8 up or from −8 down
[9] = binders of probe aFST on microarray, primary screen, stem cell growth factor project, biochemical, small-molecule microarray, fluorescence 635/667 (AID 1086); conditions: higher = more signal;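 further: score merges 667 nm fluorescence with signal-to-noise of each printed compound spot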
[10] = binders of probe aHhip on microarray, primary screen, stem cell growth factor project, biochemical, small-molecule microarray, fluorescence 635/667 (AID 1087); conditions: higher = more signal;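 further: score merges spot fluorescence at 667nm with spot signal to noise ratio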
[11] = test system: PRMT1 (protein arginine N-methyltransferase 1); test: PRMT1 binders on small-molecule microarrays, primary screen, biochemical, small-molecule microarray, 635 nm fluorescence (AID 1088); conditions: small-molecule microarray binding, higher = more signal;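 further: binding of Prmt1 protein to compounds spotted on small-molecule microarray slides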
[12] = yeast growth modulation, basal conditions, primary screen, YJM789 clinical isolate, OD600, 24 h (AID 1089);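 further: growth of clinical yeast isolate S. cerevisiae YJM 789 seeded 1000 cells per well; test concentration not given here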; conditions: S. cerevisiae YJM789 growth, higher = more signal, called active from +8 up or from −8 down
[13] = fission yeast growth modulation, primary screen, strain 972, OD600, 24 h, no modulator (AID 1090);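 further: basal condition with compound alone and no growth modifier present; test concentration not given here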; conditions: S. pombe 972 growth, higher = more signal, called active from +8 up or from −8 down
[14] = S. cerevisiae growth modulation with rapamycin, primary screen, strain BY4716, OD600, 96 h (AID 1091); conditions: higher = more signal, called active from +8 up or from −8 down; further: test concentration not given here
[15] = target: Torsin-1A-interacting protein 2 (Homo sapiens) (UniProt Q8NFQ8); test: LULL1 binders on small-molecule microarray, primary screen, cell lysate, human LULL1 lysate, 635/667 nm fluorescence (AID 1092); conditions: hLULL1 lysate binding, 635 nm fluorescence, higher = more signal;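 further: probe is lysate of COS7 cells overexpressing human LULL1; score merges per-feature 667 nm fluorescence with signal-to-noise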
Torsin-1A-interacting protein 2 (Homo sapiens), sequence (Q8NFQ8 whole entry, looked up): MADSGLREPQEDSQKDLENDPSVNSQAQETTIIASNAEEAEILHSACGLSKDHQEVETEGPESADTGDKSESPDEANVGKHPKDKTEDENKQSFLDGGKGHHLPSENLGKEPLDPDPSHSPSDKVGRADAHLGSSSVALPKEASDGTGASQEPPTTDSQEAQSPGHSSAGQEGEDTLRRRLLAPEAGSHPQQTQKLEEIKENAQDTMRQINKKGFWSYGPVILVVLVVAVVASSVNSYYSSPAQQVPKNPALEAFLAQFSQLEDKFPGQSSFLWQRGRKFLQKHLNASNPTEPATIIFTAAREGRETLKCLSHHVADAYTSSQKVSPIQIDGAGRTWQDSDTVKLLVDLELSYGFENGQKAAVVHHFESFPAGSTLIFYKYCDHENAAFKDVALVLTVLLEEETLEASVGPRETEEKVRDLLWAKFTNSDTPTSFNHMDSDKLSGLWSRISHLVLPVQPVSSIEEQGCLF

[16] = E. coli growth modulation, two-sided OD650, primary screen, E. coli filamentation project, strain DRC41, 24 h (AID 1093); conditions: OD650, 24 h, higher = more signal, called active from +8 up or from −8 down;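 further: MC1000 strain lacking acrAB efflux and sulA so SOS filamentation is blocked; test concentration not given here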
[17] = small-molecule microarray binders of probe aLefty2, primary screen, biochemical, biotinylated probe, 635/667 nm fluorescence (AID 1094); conditions: higher = more signal;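 further: score merges spot fluorescence near 667 nm with spot signal-to-noise ratio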
[18] = test system: Noggin (protein binding on small-molecule microarray); test: Noggin binders on small-molecule microarray, primary screen, biochemical, 635/667 nm fluorescence (AID 1095); conditions: 635 nm fluorescence, higher = more signal;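 further: score merges 667 nm feature fluorescence with signal to noise over triplicate slides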
[19] = target: Neurogenic locus notch homolog protein 3 (Homo sapiens) (UniProt Q9UM47); test: NOTCH3 binders on small-molecule microarray, primary screen, biochemical, 635/667 nm fluorescence (AID 1096); conditions: NOTCH3 binding, 635 nm fluorescence, higher = more signal
[20] = small-molecule microarray binders of probe aEGFR, primary screen, biochemical, biotinylated probe, 635/667 nm fluorescence (AID 1097); conditions: higher = more signal;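 further: probe is a biotinylated anti-EGFR antibody binding compounds printed on slides; score combines fluorescence near 667 nm and signal to noise of each spot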

Compound | composite z-score [1] | composite z-score [2] | composite z-score [3] | composite z-score [4] | composite z-score [5] | composite z-score [6] | composite z-score [7] | z-score [8] | composite z-score [9] | composite z-score [10] | composite z-score [11] | z-score [12] | z-score [13] | z-score [14] | composite z-score [15] | z-score [16] | composite z-score [17] | composite z-score [18] | composite z-score [19] | composite z-score [20]
O=C1C2C=CC(C(O)c3ccccc3)N(n3cnnc3)C2C(=O)N1Cc1ccccc1 (stereo not given) | 0.43 | -0.399 | -0.0598 | 0.118 | 0.729 | 1.33 | 0.544 | -1.43 (inactive) | 0.364 | -0.16 | 0.345 | -1.3 (inactive) | 0.264 (inactive) | -0.881 (inactive) | 1.28 | -0.734 (inactive) | 0.116 | -0.0596 | -0.163 | -0.0112
C=C(COC)/C(=C/C[C@@H](OC(=O)c1ccncc1)c1ccc(OCCO)cc1)c1cc(C(=O)OC)ccc1OC | -0.202 | 0.984 | -0.0775 | 0.702 | 0.864 | 1.44 | 1.2 | -2.14 (inactive) | 0.238 | 0.219 | 1.57 | -1.08 (inactive) | -2.06 (inactive) | -1.83 (inactive) | 2.75 | 2.15 (inactive) | -0.0903 | 0.861 | 1.12 | -0.0129
CC(C)N1CC=CC23O[C@@H]4/C=C\CCCOC(=O)C4[C@H]2C(=O)N(CCO)[C@@H]3C1=O (stereo not given in full) | -0.0118 | -0.158 | -0.156 | -0.958 | -0.933 | 2.16 | 1.12 | -0.469 (inactive) | -0.219 | -0.257 | 0.885 | -1.92 (inactive) | -3.04 (inactive) | -1.77 (inactive) | 1.95 | 3.25 (inactive) | -0.0766 | -0.715 | -0.0811 | -0.173
CC(C)[Si]1(C(C)C)OCc2cc(C3CC3)nc(-c3ccccc3)c21 | 0.322 | 0.598 | -0.119 | -1.2 | -1.27 | -0.291 | -0.531 | -1.03 (inactive) | -0.135 | -0.261 | 0.168 | -0.604 (inactive) | -3.7 (inactive) | -1.39 (inactive) | -0.431 | 2.13 (inactive) | -0.142 | -0.246 | -0.802 | -0.216
O=C1OCC=C[C@H]2OC34C=CCN(Cc5ccccc5)C(=O)[C@H]3N(CCCCCO)C(=O)[C@@H]4[C@@H]12 (stereo not given in full) | 1.67 | -0.0288 | -0.187 | -0.179 | -1.38 | 1.13 | 0.631 | 0.443 (inactive) | -0.594 | -0.216 | -0.702 | -0.524 (inactive) | -1.06 (inactive) | -0.368 (inactive) | 1.06 | 2.33 (inactive) | 0.0282 | -1.5 | -0.911 | -0.358
COc1cc(CO)cc(I)c1O[C@H]1C=C(C(=O)NCCO)C[C@@H](N(CC2CCCCC2)C(=O)c2cc3ccccc3oc2=O)[C@@H]1O | -0.336 | -0.0516 | -0.0513 | 0.233 | 0.363 | 0.0577 | 0.377 | -1.48 (inactive) | -0.52 | 0.0722 | -0.449 | 0.411 (inactive) | -0.858 (inactive) | -0.393 (inactive) | 0.0986 | 2.1 (inactive) | -0.186 | 0.606 | -0.0481 | -0.0656
C[C@@H]1NC(=O)CC=C[C@@H](C)[C@@H]2C=C[C@H](O)[C@@H](COC(=O)[C@H](C)NC(=O)CC=C[C@@H](C)[C@@H]3C=C[C@H](O)[C@@H](COC1=O)O3)O2 | -0.703 | 0.0339 | -0.0511 | 0.216 | 0.0211 | -0.428 | -0.247 | 0.587 (inactive) | 0.229 | -0.0994 | 0.0027 | -1.07 (inactive) | -2.24 (inactive) | -0.764 (inactive) | -0.178 | 0.602 (inactive) | -0.221 | 0.464 | 0.108 | -0.0262
COc1cccc([C@@H]2[C@@H](C)CC[C@H]3C(=O)N(C)[C@@H](C(C)C)C(=O)N23)c1 | -0.413 | 0.353 | -0.174 | 0.391 | 0.188 | 0.0253 | 0.475 | 0.056 (inactive) | -0.0409 | 0.154 | -0.652 | -0.0534 (inactive) | -0.719 (inactive) | 0.369 (inactive) | 0.21 | 0.652 (inactive) | -0.0113 | 0.375 | 0.374 | -0.111
COCCOC(=O)N1C(=O)[C@@]2(c3cc(C#CCCO)ccc31)[C@H](C(=O)N1CCCCCCC1)[C@H]1C(=O)O[C@H](c3ccccc3)[C@H](c3ccccc3)N1[C@@H]2c1ccc(O)cc1 | 2.61 | 1.22 | 0.188 | 0.514 | 1.15 | 1.17 | 1.13 | -2.05 (inactive) | 2.25 | 0.497 | 1.56 | -3.75 (inactive) | -2.94 (inactive) | -1.62 (inactive) | 2.91 | 3.27 (inactive) | 1.08 | 1.11 | 1.05 | 0.0645
Cc1ccc(S[C@]2(C(=O)NCCCN(C)C)CC(=O)N(C3CCCCC3)[C@@H]2c2ccc(CO)cc2I)cc1 | 1.93 | -0.697 | -0.113 | -0.546 | -0.197 | 0.266 | 0.942 | -1.31 (inactive) | 0.235 | -0.0645 | -0.167 | 0.782 (inactive) | -8.01 (active) | -0.417 (inactive) | 1.81 | -0.455 (inactive) | 0.213 | -0.553 | -0.742 | -0.257
